Drawing on ChEMBL document CHEMBL3988442, “University of Dundee, Small-Polar-MMV Screening Library” (2021), this text covers Percent Effect for 74 compounds.

Assay [1] addresses T1, Aspartate--tRNA(Asp/Asn) ligase (Mycobacterium tuberculosis (strain ATCC 25618 / H37Rv)) (UniProt P9WFW3).
T1 sequence (whole entry): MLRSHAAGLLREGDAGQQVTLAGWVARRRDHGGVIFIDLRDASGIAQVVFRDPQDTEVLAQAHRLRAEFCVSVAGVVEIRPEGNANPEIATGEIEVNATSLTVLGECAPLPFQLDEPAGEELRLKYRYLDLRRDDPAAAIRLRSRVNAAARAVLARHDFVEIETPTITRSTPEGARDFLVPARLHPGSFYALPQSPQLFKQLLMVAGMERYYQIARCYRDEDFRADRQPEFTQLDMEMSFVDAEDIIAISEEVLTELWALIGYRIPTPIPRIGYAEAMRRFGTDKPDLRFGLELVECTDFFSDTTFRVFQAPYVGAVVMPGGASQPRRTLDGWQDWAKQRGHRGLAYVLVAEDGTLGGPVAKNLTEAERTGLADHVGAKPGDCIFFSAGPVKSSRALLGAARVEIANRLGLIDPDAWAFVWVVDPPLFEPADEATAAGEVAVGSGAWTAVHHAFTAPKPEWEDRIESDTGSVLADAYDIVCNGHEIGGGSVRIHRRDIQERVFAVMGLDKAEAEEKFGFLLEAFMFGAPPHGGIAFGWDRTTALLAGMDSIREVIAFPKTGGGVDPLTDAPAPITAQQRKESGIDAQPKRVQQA
The experiment in a line: Assay for Asp RNA synthetase-1 from Mycobacterium tuberculosis. The settings on record: 30 µM. More on the design: scale not given: direction of the effect not stated beside the values. It is filed as functional.

For assay [2], the target named is Shiga toxin 2 (Escherichia coli O157:H7) (UniProt P09385+P09386). The experiment in a line: E. coli 0.157:H7 Shiga Toxin SOP - stx2 screening assay. It is filed as functional. To be noted: 30 µM. More on the design: scale not given: direction of the effect not stated beside the values.

`COC(=O)NCc1cc2n(n1)CCCN(C(C)=O)C2`: the results for the Percent Effect in assay [1] and in assay [2] were -4.82% and 15.5%, respectively.
With `CC(NC(=O)Nc1cccnc1N1CCCC1)c1nncn1C` (stereo not drawn), the Percent Effect in assay [1] was -2.86%; in assay [2] it was 7.91%.
For `COc1c(C2CCCN2C(=O)c2cncnc2C)c(C)nn1C` (stereo not drawn), the Percent Effect in assay [1] is 4.44%; in assay [2] it was -11.2%.
The corresponding values for `O=C(Nc1ccccc1F)N(CCO)Cc1ccsc1` are -3.39% and 20.3%.
The corresponding values for `COc1ccc(Br)c(C(=O)NCC2CCN(C(=O)c3ccoc3)CC2)c1` are -5.03% and 0.84%.
For the compound `CN1CCCc2cc(NC(=O)N3CCOC(C(N)=O)C3)ccc21` (stereo not drawn), the values for the Percent Effect in assay [1] and in assay [2] were -0.684% and -77.6%, respectively.
The corresponding values for `CCNC(=O)N1CCN(Cc2nc3ccccc3[nH]2)[C@@H]2CS(=O)(=O)C[C@@H]21` are 2.89% and -6.12%.
For the compound `COCCCC1(CO)CCCN(CCS(C)(=O)=O)C1` (stereo not drawn), the Percent Effect in assay [1] amounted to 4.17%; in assay [2], 0.747%.
`O=c1[nH]c2c(c(=O)n1C1CCCCC1)CCC2NCCc1ccccc1` (stereo not drawn): the Percent Effect in assay [1] was -2.9%; in assay [2], 3.31%.
Take `O=C(CN1CCC(c2ccnn2CCO)CC1)NCC1CC1`: the results for the Percent Effect in assay [1] and in assay [2] were -6.54% and -19.2%, respectively.
The corresponding values for `CC(C)C(=O)N1CCCC(c2ncncc2-c2ccncc2)C1` (stereo not drawn) are -3.04% and -34.6%.
As for `CCC1=N[C@@]2(CC[C@@H]3CN(S(=O)(=O)N(C)C)C[C@@H]32)C(=O)N1CC(C)C`, the figures for the Percent Effect in assay [1] and in assay [2] were 2% and 9.58%, respectively.
The corresponding values for `Cc1nc(NCc2ccc(C)o2)cc(C(=O)N2CCOCC2)n1` are 12.5% and -16.9%.
In the case of `CCN(CC(=O)NC)S(=O)(=O)N1CCCCCC1`, the Percent Effect in assay [1] amounted to 1.14%; in assay [2], 6.63%.
With `Cc1cc(C)nc(N2CCN(C(=O)c3cc(Cl)c[nH]3)CC2)n1`, the Percent Effect in assay [1] is 1.48%; in assay [2] it was -6.42%.
`Cc1cnn(C2CCCN(C(=O)Cc3ccc(-n4cccn4)cc3)C2)c1` (stereo not drawn): the Percent Effect in assay [1] is -4.37%; in assay [2] it was 4.84%.
The corresponding values for `COc1cc(C)nc(N2CCN(C(=O)CCn3cc(C)cn3)CC2)n1` are -3.63% and 12%.
As for `CC(C)c1ncc2c(n1)CN(Cc1nc(-c3ccoc3)no1)CC2`, the Percent Effect in assay [1] was 3.7%; in assay [2], -1.63%.
The corresponding values for `CC(C)n1ccnc1CN1CCCN(C(=O)c2cccnc2O)CC1` are -2.15% and -43.9%.
The corresponding values for `O=C1CC2(CCN(S(=O)(=O)c3cccs3)C2)CN1c1ccccc1` (stereo not drawn) are 3.64% and 7.29%.
The corresponding values for `CN(C)CCN1CCO[C@@H]2CN(C(=O)c3cccs3)CC[C@@H]2C1` are 0.229% and 4.93%.
Take `CCc1ccsc1C(=O)N1CCN(CC(O)CC)CC1` (stereo not drawn): the values for the Percent Effect in assay [1] and in assay [2] were 1.06% and -26.4%, respectively.
The corresponding values for `Cc1cc(CN2CCCC2c2noc(C)n2)no1` (stereo not drawn) are -5.01% and -5.29%.
Consider `Cc1cc(CN2CCN(c3nn4cc(C)nc4s3)CC2)on1`, for which the Percent Effect is -0.8% in assay [1] and -27.6% in assay [2].
Take `COC(=O)c1ccc(C2CC(=O)Oc3cc(C)[nH]c(=O)c32)cc1` (stereo not drawn): the Percent Effect in assay [1] is -5.75%; in assay [2], -8.85%.
The corresponding values for `Cc1nn(C)c(N(C)C)c1CNCC(O)c1ccccc1` (stereo not drawn) are -4.11% and -17.5%.
The corresponding values for `CCn1nccc1CNC(=O)C(C)n1cc2c(n1)c(C)nn2C` (stereo not drawn) are -5.02% and -29.4%.
For the compound `O=C(c1ccc[nH]1)N1C[C@H]2CC[C@@H]1CN(C1Cc3ccccc3C1)C2`, the Percent Effect in assay [1] was determined as 2.83%; in assay [2] it was 10.5%.
The corresponding values for `Cc1cccc(S(=O)(=O)NCC(C)N2CCN(C)CC2)c1Cl` (stereo not drawn) are 1.52% and -12.1%.
The corresponding values for `c1ccc(-c2nccc(CNCC3CCCN3c3cccnn3)n2)cc1` (stereo not drawn) are 0.1% and 11.8%.
The corresponding values for `CCc1nc(CN2CCCC(N(C)Cc3cnc(C)s3)C2)no1` (stereo not drawn) are -0.259% and 4.86%.
Consider `Cn1cc(C(=O)NCc2cn3c(n2)CN(CC2CCOCC2)CC3)cn1`, for which the values for the Percent Effect in assay [1] and in assay [2] were -2.89% and -14.5%, respectively.
Regarding `O=C(c1cc(C2CC2)on1)N1CC[C@]2(C[C@H](Oc3cccnc3)CO2)C1`, the Percent Effect in assay [1] turned out to be 6.67%; in assay [2], 7.42%.
Consider `CN(Cc1cccc(F)c1)C1CCN(CCc2ccccn2)CC1`, for which the Percent Effect in assay [1] is -3.32%; in assay [2] it was -8.85%.
As for `Cc1ccc(OCC(=O)NCc2ccccc2F)nc1`, the Percent Effect in assay [1] is -0.524%; in assay [2] it was -8.96%.
For `Cc1noc(C)c1CN1CCN(Cc2nccn2C)C(C)C1` (stereo not drawn), the Percent Effect is -3.74% in assay [1] and 1.27% in assay [2].
Turning to `O=C(c1ccnnc1)N1CCC2(CC1)CC(N1CCOCC1)C2`, the figures for the Percent Effect in assay [1] and in assay [2] were 2.89% and -0.921%, respectively.
The corresponding values for `CC(C)C(=O)N1CCC(c2nc(O)cc(-c3ccncc3)n2)CC1` are -2.46% and 3.51%.
The corresponding values for `c1ccc2sc(CN3CCOC(Cn4cncn4)C3)nc2c1` (stereo not drawn) are -5.32% and 14%.
Consider `CC(c1ccco1)N(C)Cc1nc2c(cnn2C)c(=O)[nH]1` (stereo not drawn), for which the results for the Percent Effect in assay [1] and in assay [2] were -2.56% and -9.3%, respectively.
Regarding `Cc1ccccc1CN1CCN(Cc2nccn2C)CC1`, the Percent Effect in assay [1] is -1.8%; in assay [2] it was 13.3%.
With `CCC(C)(NCC(=O)Nc1nc(C)cs1)c1nc(C)cs1` (stereo not drawn), the Percent Effect in assay [1] was 2.89%; in assay [2], -28.4%.
Regarding `CC(C)C(Sc1nnc(C2CC2)n1C1CC1)C(=O)NCc1cccnc1` (stereo not drawn), the Percent Effect is -2.03% in assay [1] and -18.2% in assay [2].
The corresponding values for `CCC1=N[C@@]2(CC[C@@H]3CN(Cc4ccc(Cl)cc4)C[C@@H]32)C(=O)N1C` are 3.65% and 3.45%.
The corresponding values for `COc1ccccc1CC(=O)NCc1c(C)nc2cc(=O)[nH]n2c1C` are -0.878% and 13.6%.
The corresponding values for `O=C1CC(c2ccncc2)C2(CCN(CCO)CC2)N1` (stereo not drawn) are -1.48% and -4.07%.
Consider `c1cc(CNCC2CNc3ccnn3C2)cc(N2CCCCC2)n1` (stereo not drawn), for which the Percent Effect in assay [1] is -2.55%; in assay [2] it was -110%.
As to `Cc1cc(C(=O)N2Cc3ccccc3OC3(CCOCC3)C2)nc(N)n1`, the Percent Effect in assay [1] amounted to 0.67%; in assay [2], 3.58%.
The corresponding values for `Cn1ccnc1CN1CCN(CCOc2ccccc2C#N)CC1` are -0.506% and 16.8%.
In the case of `CS(=O)(=O)N1Cc2ccccc2C2(CCN(C(=O)c3ccno3)CC2)C1`, the figures for the Percent Effect in assay [1] and in assay [2] were 1.46% and -6.76%, respectively.
Consider `O=C(NCC1CCOCC1)[C@@H]1C[C@@H]2CCN(Cc3ccco3)C[C@H]2O1`, for which the figures for the Percent Effect in assay [1] and in assay [2] were 0.32% and 4.1%, respectively.
The corresponding values for `COCCC1COC2(CCN(C(=O)c3ccco3)CC2)C1` (stereo not drawn) are -0.368% and -2.25%.
The corresponding values for `CC(C)(C)C(=O)N1CCC(c2nc(O)cc(-c3ccccn3)n2)CC1` are 5.88% and -6.29%.
As to `CCN1CC(C(=O)NCc2ccnc(-n3ccnc3C)c2)CC1=O` (stereo not drawn), the Percent Effect in assay [1] was -3.16%; in assay [2], -11.9%.
The corresponding values for `CN(Cc1ccc(F)cc1)C(=O)CN1CCCC(Cn2cncn2)C1` (stereo not drawn) are -5.51% and 5.36%.
`c1cc2c(cc1C1CCCN1Cc1nnnn1C1CC1)OCCO2` (stereo not drawn): the Percent Effect is -1.25% in assay [1] and 3.61% in assay [2].
As to `COCCOc1ccc(NC(=O)C2CCC2)cn1`, the Percent Effect in assay [1] is -1.46%; in assay [2], -10.4%.
The corresponding values for `Cc1nnc(C(C)NCC2(c3ccc(Cl)cc3)CCCC2)o1` (stereo not drawn) are 4.47% and 3.13%.
The corresponding values for `CC(C)CN1CCN(C(=O)Nc2cc(C(F)(F)F)c[nH]c2=O)CC1` are -1.79% and 5.35%.
As to `COCc1noc(C2(c3ccc(F)cc3)CCOCC2)n1`, the Percent Effect was -2.06% in assay [1] and -10.8% in assay [2].
The corresponding values for `COCC1CN(S(C)(=O)=O)Cc2ncn(CC3CC3)c21` (stereo not drawn) are -3.82% and -1.74%.
The corresponding values for `Cc1cnn(CC2CCCCN2Cc2nc(-c3ccoc3)no2)c1` (stereo not drawn) are 2.91% and 26.6%.
Turning to `O=C(NC1(c2cccc(F)c2)CCOCC1)c1ccoc1`, the Percent Effect in assay [1] was 2.05%; in assay [2] it was -19.4%.
As for `Cn1ccnc1CN1CCN(Cc2ccccc2C#N)CC1`, the Percent Effect in assay [1] was found to be 1.91%; in assay [2], 7.78%.
On to `CN(C)C(=O)N1CCN(Cc2cnn(C)c2)CC2(CNC(=O)C2)C1` (stereo not drawn), for which the values for the Percent Effect in assay [1] and in assay [2] were 2.15% and -5.82%, respectively.
The corresponding values for `CCn1ccnc1CNCC1CCCN1c1cc(NC)ncn1` (stereo not drawn) are 1.78% and -12.7%.
The corresponding values for `O=C1CC(c2cccc(O)c2)c2sc(C(=O)O)c(-c3ccccc3)c2N1` (stereo not drawn) are -3.78% and -24.7%.
The corresponding values for `O=C(c1cnc(-c2cccs2)s1)N1CCCC(n2cccn2)C1` (stereo not drawn) are 2.29% and 17.4%.
Regarding `CC(=O)N1CCC2(CCN(C(=O)c3ccc(Cl)c(C(F)(F)F)c3)CC2)C1`, the Percent Effect in assay [1] came to 4.41%; in assay [2], 11.4%.
For `COc1ccc(CN2CCC3(CC(=O)N(c4cncnc4)C3)C2)cc1` (stereo not drawn), the Percent Effect in assay [1] is 0.382%; in assay [2] it was -11.8%.
For the compound `CCCC(=O)N1CCC2(CC1)CC(NC(C)=O)c1ccccc1O2` (stereo not drawn), the values for the Percent Effect in assay [1] and in assay [2] were -5.26% and -24.9%, respectively.
The corresponding values for `c1ccc2cc(OCCN3CCn4c(nnc4C4CC4)C3)ccc2c1` are 3.95% and -16.6%.
The corresponding values for `O=C(NCc1ccccc1)[C@H]1C[C@@H]2CN(S(=O)(=O)C3CC3)C[C@H]1O2` are 6.82% and 2.32%.
For `c1cnn(CC2CN(Cc3noc(C4CC4)n3)CCO2)c1` (stereo not drawn), the Percent Effect in assay [1] amounted to 0.485%; in assay [2], 5.97%.
